# Source: the OligoGym collection
# Biological target: IKBKAP
# Assay: pooled miR-30 sensor sort-seq; sequence = guide strand
# Settings: shRNA
# Also: reference of the scale not given here.
row,Sequence,sensor-assay potency score (higher = more potent)
1,TAATTCATTAACATCTACCAGA,-0.538
2,TCTTCGTGACATCTTCTTCTTT,-0.422
3,TTTGTCTATAGTAAACCGCTGA,-0.157
4,TTGAATATCCCTGAACTCCAGG,-0.562
5,TATTTGTCTATAGTAAACCGCT,-0.467
6,TTCTTCTGTTGATCTTTGGTGG,-0.174
7,TTGCAGTAGAATTGGGACCTAG,-0.443
8,TTCTATAATATCCAGTCTGTTA,-1.24
9,TATAACTTCAGAGCTTCGTTAT,-0.855
10,TAGCATCGCAGACAAGGTCTAT,-0.408
11,TTCTGAACCAATGAGCACCGTC,-0.483

# Biological target: IKBKB
# Assay: as above
# Settings: shRNA
row,Sequence,sensor-assay potency score (higher = more potent)
1,TAAGTTTAAGATGTCATCCAGG,-0.453
2,TTCGCTAACAACAATGTCCACC,-0.709
3,TTTGAATTGGACACTGTCCAGT,-0.0592
4,TTTTGTGTATTAACCTCTGTTC,-0.501
5,TTGCTTGCTCCTCTAGGTCGTC,-0.796
6,TTGCTCGCTGTACTTCTCCAGG,-0.598
7,TAGTCTCCTGTACAGCTCCCTT,-1.81
8,TTGAAAACTTCACCGTTCCATT,-0.697
9,TTTCCTGATTGTGCCATCGGAT,-0.945
10,TCTTCTTCCGTCTGTAACCAGC,-1.13
11,TAAGTCCACAATGTCGGTCTGC,-0.424
12,TTGCTCCTCTAGGTCGTCCAGC,-1.32

# Biological target: IKBKG
# Assay: as above
# Settings: shRNA
row,Sequence,sensor-assay potency score (higher = more potent)
1,TCGTATTCTTGGAAGAGCTGGT,0.277
2,TTATCGATCACCTCCTGTTTGG,-0.717
3,TTCAGTTTGCTGTACTCCCTCT,-0.286
4,TACGTCCTGATCTGCTGCCGGG,-1.55
5,TTTGAGATCTTCCAGCTGCATT,-1.36
6,TCACAATCTTGTGCTGCTCGGC,-0.555
7,TGTGGTTGTCGTATTCTTGGAA,0.455
8,TTTGCTGTACTCCCTCTGCAGC,-0.913
9,TTCCTCATGTCCTCGATCCTGG,-0.0606
10,TTGCACATGAGGAACTCCTTCT,0.171
11,TTAGTGGCAGCCTCCAAGCGAC,-1.14
12,TTGGAAATGCAGAAGCTCCTCG,0.49

# Biological target: IL10
# Assay: as above
# Settings: shRNA
row,Sequence,sensor-assay potency score (higher = more potent)
1,TTTCACAGGGAAGAAATCGATG,-0.836
2,TTTAACAACAAGTTGTCCAGCT,0.786
3,ATTAAAGGCATTCTTCACCTGC,-0.126
4,TGAAAGAAAGTCTTCACTCTGC,0.368
5,AAGAAAGTCTTCACTCTGCTGA,0.0469
